This is part of a sample that, as a whole, favours compounds with a hit. Of some 83,000 tested, about 20% had one in any assay.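 Values shown are percent growth following 48 h exposure of cells in 96-well plates to a single concentration of compound; below 10 was considered active.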 A number with no mark means an inactive call. Calls of active or inactive are those of the source.
Key:
Assay in all cases: NCI-60 one-dose screen, 48 h (100 = growth as untreated, 0 = no growth, -100 = all killed)
Details in all cases: 10 µM unless noted
[1] = system: NCI-H23 lung
[2] = system: NCI-H226 lung
[3] = system: NCI-H322M lung
[4] = system: HOP-62 NSCLC
[5] = system: NCI-H460 lung
[6] = system: HOP-92 NSCLC
[7] = system: NCI-H522 lung
[8] = system: A549/ATCC NSCLC
[9] = system: 786-0 renal
[10] = system: COLO 205 colon
[11] = system: DU-145 prostate
[12] = system: K-562 leukemia
[13] = system: MALME-3M melanoma
[14] = system: MDA-MB-231 breast
[15] = system: RXF 393 renal
[16] = system: SF-268 CNS
[17] = system: SF-295 CNS
[18] = system: SF-539 CNS
[19] = system: UACC-257 melanoma
[20] = system: M14 melanoma

Row | Structure (SMILES) | growth [1] | growth [2] | growth [3] | growth [4] | growth [5] | growth [6] | growth [7] | growth [8] | growth [9] | growth [10] | growth [11] | growth [12] | growth [13] | growth [14] | growth [15] | growth [16] | growth [17] | growth [18] | growth [19] | growth [20]
1 | CCCCc1n(Cc2ccc3ccccc3c2)c2ccccc2[n+]1Cc1ccc2ccccc2c1 | -83.9% (active) | -72.7% (active) | -82.3% (active) | -76.8% (active) | -81.1% (active) | -70.7% (active) | -77.2% (active) | -72.3% (active) | -80.1% (active) | -66.9% (active) | -93.1% (active) | -73.2% (active) | -86.2% (active) | -88.2% (active) | -92.6% (active) | -80.5% (active) | -87.8% (active) | -94.3% (active) | -58.1% (active) | -81.4% (active)
2 | N#C/C(=C/c1ccc(O)c([N+](=O)[O-])c1)c1nc(-c2ccc([N+](=O)[O-])cc2)cs1 | 13.6% | 52% | 52.8% | 86.8% | 20.5% | -8.22% (active) | 11.2% | 27.1% | 51.9% | 51.2% | 60.3% | 19.5% | 30.5% | 39.5% | 77.7% | 50.5% | 29.6% | 47.2% | 20.2% | 41.5%
3 | N#Cc1ccc(C2C3=C(CCCC3=O)OC3=C2C(=O)c2ccccc2C3=O)cc1 (stereo not given) | 44.9% | 114% | 106% | 111% | 103% | 76.3% | 0.737% (active) | 108% | 94.7% | 109% | 86.8% | 40.3% | 83.4% | 5.78% (active) | 102% | 70.9% | 91.7% | 30.5% | 52.3% | 81.8%
4 | CC1=C/C(=N\N=C2/C=C(C)CC(C)(C)C2)CC(C)(C)C1 | 102% | 106% | 92.7% | 90.9% | 104% | 92.3% | 81.4% | 88.6% | 102% | 119% | 105% | 86.9% | 96.4% | 106% | 114% | 93.4% | 102% | 105% | 90.2% | 103%
5 | OCCNc1nc(NCCO)nc(Nc2ccc(C3=NN(c4cc(Cl)cc(Cl)c4)C(c4ccc(C(F)(F)F)cc4)C3)cc2)n1 (stereo not given) | 56.6% | 80.2% | 49.1% | 32.5% | 14.8% | 65.8% | 61.2% | 32.9% | 2.27% (active) | 25.3% | 22.2% | 10.7% | 29.4% | 42.3% | -27.2% (active) | 41.7% | -15.5% (active) | 24.3% | 59.4% | 36.1%
6 | Cc1nc2sc(C(=O)Nc3ccccc3)c(N)c2cc1C(C)O (stereo not given) | 39% | 108% | 49.9% | 30.1% | 11.2% | 73% | 18.3% | 25.6% | 31.1% | 6.99% (active) | 18.3% | 16.3% | 64.2% | 51.4% | 12.7% | 53.4% | 21.9% | 6.49% (active) | 64% | 16.2%
7 | O=C(Nc1ccc(N=Cc2ccccc2O)cc1)NC1C=c2ccccc2=CC1 (stereo not given) | 100% | 87.8% | 98.6% | 101% | 108% | 109% | 93.3% | 87.9% | 98.2% | 117% | 102% | 87% | 99.1% | 92% | 108% | 91.9% | 102% | 100% | 91.6% | 110%
8 | CC(=O)Nc1c(C(=O)Nc2ccccc2)sc2nc3c(cc12)C(OC(C)=O)CCC3 (stereo not given) | 98% | 92.9% | 99% | 97.1% | 108% | 86.9% | 74.4% | 94.2% | 71.7% | 110% | 105% | 72.1% | 89.7% | 101% | 62.1% | 97.5% | 32.4% | 95.8% | 64.8% | 90.3%
9 | COc1ccccc1Nc1nnc(-c2ccc(Cl)cc2)o1 | 63.9% | 73.6% | 70.5% | 47.4% | 16.1% | 91.1% | 16.6% | 34.4% | 75.8% | 35.3% | 72.3% | 11.7% | 46.3% | 63.5% | 74.6% | 60.5% | 40.3% | 57.1% | 65.8% | 21.7%
10 | NS(=O)(=O)c1ccc(N2Cc3cc(Cl)ccc3OC3=C2C(=O)N(CC2CCCCC2)C3=O)cc1 | -36.5% (active) | -23.5% (active) | 65.4% | -60.9% (active) | -55.1% (active) | -76.6% (active) | -68.6% (active) | -43.5% (active) | -84.7% (active) | -83.2% (active) | -94% (active) | -38% (active) | -77% (active) | -74.5% (active) | -89.7% (active) | -83.9% (active) | -19.3% (active) | -99.4% (active) | -79% (active) | -67.7% (active)
11 | CC(C)(C)c1ccc2oc(=O)n(SC(Cl)(Cl)Cl)c2c1 | 95.1% | 104% | 106% | 94.1% | 96.6% | 106% | 79% | 97% | 91.1% | 106% | 111% | 82.4% | 109% | 104% | 110% | 98.2% | 97.1% | 97.2% | 111% | 94.4%
12 | COc1ccc2c(c1)Oc1nc(N)c(C#N)c(N)c1C2Sc1ccc(O)cc1 (stereo not given) | 93% | 94.5% | 100% | 94.5% | 104% | 92.4% | -37.8% (active) | 98.4% | 106% | 79.7% | 105% | 14.6% | 70.8% | 79.4% | 90.8% | 95% | 104% | 99.4% | 105% | 103%
13 | C[C@@H]1C(=O)[C@@H]2C[C@@H](O)[C@@H](O)C[C@]2(C)[C@H]2CC[C@@]3(C)C(=C12)CC[C@@H]3[C@@](C)(O)[C@H](O)CCC(C)(C)O | 103% | 99.5% | 95.2% | 91% | 105% | 97.5% | 89% | 92.8% | 100% | 117% | 99.2% | 94.9% | 103% | 107% | 116% | 98.2% | 108% | 103% | -10.5% (active) | 105%
14 | COc1cc(C2=NN(C=O)C(c3cccc(Nc4ccnc5cc(C(F)(F)F)ccc45)c3)C2)cc(OC)c1OC (stereo not given) | 59.9% | 64.3% | 66.2% | 70.1% | 44% | 29.1% | 53.1% | 49% | 63.3% | 56.8% | 40% | 37.8% | 86.3% | 58.1% | 72.4% | 46.6% | 65.2% | 77% | 81.2% | 15.4%
15 | COc1ccc(-n2cc(-c3ccc(Cl)c(Cl)c3)[nH]c2=O)cc1OC | 94.8% | 97.5% | 75.9% | 97.3% | 107% | 75% | 85.2% | 89.6% | 59.5% | 109% | 98.3% | 80.2% | 80.1% | 85.1% | 108% | 109% | 101% | 102% | 85.7% | 104%
